From PubChem BioAssay AID624495 (National Center for Advancing Translational Sciences (NCATS), 2012)
Results filed as inconclusive are left out. The source made the active and inactive calls. Calls come from the whole dose curve; as a rule, active = well fitted inhibition curve with a large enough effect; inconclusive = small, poorly fitted or top-dose-only effect, or another doubt; inactive = flat fitted curve, though single readings scatter.

biological target: D(2) dopamine receptor (Homo sapiens) (UniProt P14416); test: HTS Assay for Allosteric Antagonists of the Human D2 Dopamine Receptor: SAR in D2 Beta Arrestin Assay; conditions: DiscoveRx PathHunter D2 beta-arrestin recruitment, luminescence
Sequence (P14416 whole entry, looked up): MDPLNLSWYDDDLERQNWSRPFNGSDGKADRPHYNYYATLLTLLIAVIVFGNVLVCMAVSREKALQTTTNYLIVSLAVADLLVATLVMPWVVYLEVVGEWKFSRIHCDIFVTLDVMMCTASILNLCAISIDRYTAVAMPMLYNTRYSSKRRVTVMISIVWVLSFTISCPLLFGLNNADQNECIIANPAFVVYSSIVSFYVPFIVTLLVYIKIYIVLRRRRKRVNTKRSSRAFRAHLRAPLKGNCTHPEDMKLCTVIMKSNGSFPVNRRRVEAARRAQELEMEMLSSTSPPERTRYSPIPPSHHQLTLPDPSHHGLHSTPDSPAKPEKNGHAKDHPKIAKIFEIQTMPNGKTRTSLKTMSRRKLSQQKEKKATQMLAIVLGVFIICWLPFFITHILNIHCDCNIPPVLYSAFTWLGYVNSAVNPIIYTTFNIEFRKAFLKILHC
Excerpt: There is great interest in identifying small molecule ligands for G-protein coupled receptors (GPCRs) as nearly 50% of all FDA-approved drugs target these important receptor proteins. […] Amongst the dopamine receptors (DARs), the D2 is arguably one of the most validated drug targets in neurology and psychiatry. For instance, all receptor-based antiparkinsonian drugs primarily work via stimulating the D2 DAR, whereas all FDA-approved antipsychotic agents are antagonists of this receptor. The D2 DAR is also therapeutically targeted in other disorders such as restless legs syndrome, tardive dyskinesia, Tourette's syndrome, and hyperprolactinemia. […] This is an orthogonal assay to test the lead compounds against the D2 receptor, using a beta arrestin assay. NIH Molecular Libraries Probe Production Network [MLPCN] NIH Chemical Genomics Center [NCGC] Grant: NS0676421 PI Name: David Sibley, National Institutes of Neurological Disorders and Stroke
DiscoveRx D2 cells were thawed from frozen stock and seeded at 2,100 cells/ 3 uL/well media (DiscoveRx Plating Reagent 2) with MultiDrop Combi dispenser (Thermo Scientific, Logan, UT) onto white tissue culture treated 1536-well Aurora plates (Brooks Automation, Chelmsford, MA) and allowed to attach overnight at 37 deg C, 5% CO2. Next, 23 nL/well of compound solutions in DMSO were added with a pintool transfer (Kalypsis, San Diego, CA). As the positive control, 1 uL/well dopamine (EC100, 57 uM final concentration) diluted in buffer (HBSS + 10 mM HEPES + SMB + 0.1% Tween-20) was dispensed to 1 column of each plate. The rest of the plate was dispensed with buffer only, 1 uL/well as well. The cells were stimulated by compounds or dopamine control for 90 minutes at 37 deg C, 5% CO2, after which 1.5 ul/well of DiscoveRx detection reagent was added with BioRAPTR FRD dispenser. The detection reagent was prepared by mixing of Galacton Star Substrate, Emerald II solution and PathHunter buffer (supplied by the assay kit) together at 1:5:19 proportion accordingly just prior to dispensing. The plates were incubated at ambient temperature for 1 hour and then the luminescent signal was read on ViewLux plate reader (PerkinElmer, Waltham, MA).

Potency, active:
CN1C(=O)c2ccccc2[S@](=O)c2ccc(C(=O)NCCc3cccs3)cc21 725 nM
CN1C(=O)c2ccccc2S(=O)c2ccc(C(=O)NCCc3cccs3)cc21 (configuration not stated) 913 nM
CN1C(=O)c2ccccc2[S@](=O)c2ccc(C(=O)NCc3ccc(Br)cc3)cc21 1020 nM
CCN1C(=O)c2ccccc2[S@](=O)c2ccc(C(=O)NCc3ccc(F)cc3)cc21 576 nM
CN1C(=O)c2ccccc2[S@](=O)c2ccc(C(=O)NCCN3CCCC3)cc21 363 nM
CN1C(=O)c2ccccc2[S@](=O)c2ccc(C(=O)NCc3cccnc3)cc21 2890 nM
CCN1C(=O)c2ccccc2[S@](=O)c2ccc(C(=O)N[C@H](C)c3ccc4ccccc4c3)cc21 2890 nM
CCN1C(=O)c2ccccc2S(=O)c2ccc(C(=O)NCc3ccc(OC)cc3)cc21 (configuration not stated) 2890 nM
CCN1C(=O)c2ccccc2[S@](=O)c2ccc(C(=O)NCc3ccc(OC)cc3)cc21 1150 nM
CCN1C(=O)c2ccccc2[S@](=O)c2ccc(C(=O)NCc3ccc(C#N)cc3)cc21 257 nM
CN1C(=O)c2ccccc2[S@](=O)c2ccc(C(=O)NCc3ccc(Cl)cc3)cc21 2890 nM
CCN1C(=O)c2ccccc2[S@](=O)c2ccc(C(=O)N[C@H](C)c3ccc(Br)cc3)cc21 1290 nM
